According to PubChem BioAssay:
For some of these results: Potency and affinity values are given separately. Active and inactive are the calls of the source.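 How the source made its calls, unless noted: active means calcium signal cut by more than 3 SD below the full-agonist control yet still positive, in both repeats and the earlier primary screen; inactive means the rest.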

How the values were obtained:
[1] = test system: TRPC4 beta (transient receptor potential cation channel C4), mouse; test: TRPC4 cation channel opening, retest – cell-based, Fluo4 calcium, HEK293 TRPC4beta/mu-opioid, duplicates, 10 µM, confirmation (AID 2426;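 active means fluorescence ratio normalized to control raised more than 50% in primary screen plus both repeat runs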;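 on activation: percent rise of integrated ratio over buffer wells lacking compound which define 0%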); details: Fluo4 calcium fluorescence, at 10 µM; stronger effect = higher value
[2] = test system: transient receptor potential cation channel C4 beta (TRPC4), mouse; test: TRPC4 cation channel opening, second retest – cell-based, second round, Fluo4, HEK293 TRPC4beta/mu-opioid, 1 µM, confirmation (AID 2461;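 active means primary screen active and over 50% activation in each of two duplicate runs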;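 on activation: 0% = wells without test compound as baseline of integrated fluorescence ratio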); details: Fluo4 calcium fluorescence, at 1 µM; stronger effect = higher value
[3] = test system: TRPC4 (transient receptor potential cation channel C4 beta), mouse; test: potentiation of DAMGO EC20 TRPC4 response – cell-based, second round, Fluo-4, HEK293 TRPC4beta/mu-opioid, 1 µM, confirmation (AID 2554;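 active means primary screen hit whose fluorescence ratio, in both repeats, exceeds the weak agonist control mean by 3 SD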); details: DAMGO EC20, Fluo-4 calcium flux, at 1 µM; stronger effect = higher value
[4] = test system: TRPC4 beta (transient receptor potential cation channel C4), mouse; test: potentiation of DAMGO EC20 TRPC4 response – cell-based, Fluo-4, HEK293 TRPC4beta/mu-opioid, confirmation (AID 2555;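 active means primary screen hit whose calcium fluorescence ratio, in both repeats, exceeds the weak agonist control mean by 3 SD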); details: DAMGO EC20, Fluo-4 calcium flux, at 10 µM; stronger effect = higher value
[5] = molecular target: Short transient receptor potential channel 4 (Mus musculus) (UniProt Q9QUQ5); test: blockers of DAMGO-evoked TRPC4 calcium flux – cell-based, Fluo4, HEK293 TRPC4beta/mu-opioid, confirmation (AID 2636); details: at 10 µM; stronger effect = higher value
Short transient receptor potential channel 4 (Mus musculus), sequence (Q9QUQ5 whole entry, looked up): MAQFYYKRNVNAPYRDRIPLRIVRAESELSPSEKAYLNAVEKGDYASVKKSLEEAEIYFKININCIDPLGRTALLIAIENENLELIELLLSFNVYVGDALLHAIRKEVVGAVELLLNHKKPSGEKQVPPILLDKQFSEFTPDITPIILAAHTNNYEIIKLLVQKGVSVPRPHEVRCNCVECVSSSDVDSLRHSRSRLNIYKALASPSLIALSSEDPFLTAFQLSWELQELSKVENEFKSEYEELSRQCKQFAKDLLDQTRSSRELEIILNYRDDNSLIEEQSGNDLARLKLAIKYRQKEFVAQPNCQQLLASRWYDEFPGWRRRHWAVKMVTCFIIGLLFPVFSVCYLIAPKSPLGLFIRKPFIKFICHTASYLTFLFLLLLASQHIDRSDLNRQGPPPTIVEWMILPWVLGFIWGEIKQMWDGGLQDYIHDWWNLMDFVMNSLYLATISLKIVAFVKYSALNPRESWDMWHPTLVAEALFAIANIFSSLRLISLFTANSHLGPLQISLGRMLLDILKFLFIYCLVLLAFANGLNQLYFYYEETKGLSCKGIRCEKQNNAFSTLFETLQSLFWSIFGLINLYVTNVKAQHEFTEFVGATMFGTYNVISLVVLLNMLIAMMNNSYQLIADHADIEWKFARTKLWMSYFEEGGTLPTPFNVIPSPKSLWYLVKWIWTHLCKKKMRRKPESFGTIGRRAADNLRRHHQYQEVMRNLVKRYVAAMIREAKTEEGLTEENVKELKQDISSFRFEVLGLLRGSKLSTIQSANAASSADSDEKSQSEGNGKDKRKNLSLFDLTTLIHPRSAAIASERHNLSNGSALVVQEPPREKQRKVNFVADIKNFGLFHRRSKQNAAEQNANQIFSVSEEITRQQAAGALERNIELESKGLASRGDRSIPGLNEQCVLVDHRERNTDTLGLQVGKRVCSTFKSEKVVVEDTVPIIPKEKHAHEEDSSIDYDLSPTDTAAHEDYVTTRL

[6] = molecular target: Short transient receptor potential channel 4 (Mus musculus) (UniProt Q9QUQ5); test: blockers of DAMGO-evoked TRPC4 calcium flux – cell-based, second round, Fluo4, HEK293 TRPC4beta/mu-opioid, 1 µM, confirmation (AID 2637;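 active means calcium signal ratio cut to more than 3 SD under the fully stimulated control mean yet still positive, in both repeats and the primary screen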); details: at 1 µM; stronger effect = higher value
[7] = molecular target: Short transient receptor potential channel 4 (Mus musculus) (UniProt Q9QUQ5); test: calcium entry via TRPC4 opening agents – cell-based, HEK293 TRPC4/mu-opioid, Fluo-4 calcium, dose response (AID 434937;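 active means primary screen activator hit with a dose response curve and TRPC4 channel activation at any tested dose; inactive means no activation, no dose response, or not a primary hit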); details: HEK293 TRPC4 cells, Fluo-4 calcium fluorescence ratio; series mostly up to 20 µM
[8] = molecular target: Short transient receptor potential channel 4 (Mus musculus) (UniProt Q9QUQ5); test: potentiation of DAMGO-evoked TRPC4 calcium signal – cell-based, HEK293 TRPC4/mu-opioid, Fluo-4 calcium, EC20 DAMGO, dose response (AID 434941;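 active means earlier screen potentiator hit that boosts the TRPC4 ion channel at some dose, with a dose response; inactive means no potentiation, no dose response, or not a prior hit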;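 further: calcium entry triggered by an EC20 dose of DAMGO at the co-expressed mu-opioid receptor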); details: HEK293 TRPC4/mu-opioid cells, Fluo-4 calcium fluorescence; series mostly up to 20 µM
[9] = molecular target: Short transient receptor potential channel 6 (Mus musculus) (UniProt Q61143); test: TRPC6 blockade by TRPC4 inhibitor hits – cell-based, HEK293, membrane potential dye, duplicate, selectivity assay for TRPC4 inhibitor project, confirmation (AID 434948;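 active means active in primary screen and both duplicates, each dropping signal beyond three positive-control SD with fluorescence still positive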); details: HEK293 TRPC6, membrane potential dye fluorescence, at 10 µM; inhibition: stronger effect = higher value, stimulated with maximal-effect acetylcholine unless noted; outcome: stimulated with maximal-effect acetylcholine unless noted
Short transient receptor potential channel 6 (Mus musculus), sequence (Q61143 whole entry, looked up): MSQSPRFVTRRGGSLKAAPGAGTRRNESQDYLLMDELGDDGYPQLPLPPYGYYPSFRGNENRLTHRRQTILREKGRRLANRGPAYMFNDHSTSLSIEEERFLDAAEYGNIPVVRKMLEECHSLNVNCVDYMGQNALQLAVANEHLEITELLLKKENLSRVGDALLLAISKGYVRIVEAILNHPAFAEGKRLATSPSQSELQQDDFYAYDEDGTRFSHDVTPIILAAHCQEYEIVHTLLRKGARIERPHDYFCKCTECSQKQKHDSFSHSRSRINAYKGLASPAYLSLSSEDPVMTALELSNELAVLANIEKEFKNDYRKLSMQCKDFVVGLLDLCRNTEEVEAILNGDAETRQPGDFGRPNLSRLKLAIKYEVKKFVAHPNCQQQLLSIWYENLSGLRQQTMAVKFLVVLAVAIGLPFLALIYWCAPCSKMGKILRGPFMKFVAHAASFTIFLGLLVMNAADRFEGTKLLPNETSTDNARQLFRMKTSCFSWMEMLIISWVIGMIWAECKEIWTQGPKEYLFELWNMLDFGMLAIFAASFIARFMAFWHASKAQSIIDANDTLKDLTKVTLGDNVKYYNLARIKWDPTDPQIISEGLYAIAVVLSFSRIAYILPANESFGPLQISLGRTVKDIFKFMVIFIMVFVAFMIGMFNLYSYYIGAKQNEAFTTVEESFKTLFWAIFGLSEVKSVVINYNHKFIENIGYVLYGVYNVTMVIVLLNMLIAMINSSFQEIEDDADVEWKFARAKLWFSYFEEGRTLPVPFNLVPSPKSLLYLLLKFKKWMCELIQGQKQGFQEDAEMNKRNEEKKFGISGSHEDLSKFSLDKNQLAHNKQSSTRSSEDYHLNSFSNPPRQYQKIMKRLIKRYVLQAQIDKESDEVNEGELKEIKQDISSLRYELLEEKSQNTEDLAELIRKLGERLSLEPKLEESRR

[10] = molecular target: Short transient receptor potential channel 6 (Mus musculus) (UniProt Q61143); test: TRPC6 opening by TRPC4 activator hits – cell-based, HEK293, membrane potential dye, duplicate, selectivity assay for TRPC4 activator project, confirmation (AID 434950;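 active means membrane potential signal rise above negative control mean plus 3 SD in both duplicates, also active in the earlier TRPC4 screen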;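 on activation: 0% = buffer only wells and 100% = acetylcholine maximal-effect wells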); details: HEK293 TRPC6, membrane potential fluorescence, at 10 µM; activation: stronger effect = higher value; outcome: activation
[11] = molecular target: Short transient receptor potential channel 6 (Mus musculus) (UniProt Q61143); test: positive modulators of mouse TRPC6 channel – HEK293 cells, membrane potential dye, duplicate, selectivity assay for TRPC4 potentiator project, confirmation (AID 434952;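 active means compound raising the membrane signal above positive-control mean plus 3 SD in both repeats, and a primary screen hit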); details: HEK293 TRPC6, membrane potential dye fluorescence, at 10 µM; maximal acetylcholine added after compound unless noted
[12] = molecular target: Short transient receptor potential channel 4 (Mus musculus) (UniProt Q9QUQ5); test: calcium flux activators in TRPC4/5HT1a cells, counter-screen for TRPC4 activator project, cell-based, second counter screen, HEK293 TRPC4/5HT1a, Fluo-4 (AID 434977;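 active means calcium signal rise above buffer-control mean plus 5 SD in both duplicates, and also a hit in the primary screen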;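 on activation: plate controls were assay buffer for no effect and maximal serotonin response for full effect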); details: Fluo-4 calcium flux, at 10 µM; stronger effect = higher value
[13] = serotonin-gated TRPC4 signal block – cell-based, second counter screen, HEK293 TRPC4/5HT1a, Fluo-4, counter-screen for TRPC4 inhibitor project, confirmation (AID 434978;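 active means primary screen active whose calcium signal fell more than 3 SD beyond the full-serotonin control mean in both duplicate plates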;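 further: serotonin given first at submaximal then at maximal dose after compound preincubation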); details: Fluo-4 calcium flux, at 10 µM; inhibition: stronger effect = higher value, serotonin added to trigger calcium flux unless noted; outcome: serotonin added to trigger calcium flux unless noted
[14] = test system: TRPC4 (mouse), co-expressed with 5HT1a in HEK293; test: enhancement of serotonin-evoked TRPC4 response – cell-based, second counter screen, HEK293 TRPC4/5HT1a, Fluo-4, counter-screen for TRPC4 potentiator project, confirmation (AID 434979;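 active means signal rise over 3 SD above mean of control wells given weak agonist, in both repeats and first screen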); details: Fluo-4 calcium flux, at 10 µM; outcome: serotonin added at its EC20 dose unless noted; potentiation: stronger effect = higher value, serotonin added at its EC20 dose unless noted
[15] = nonspecific calcium rise without TRPC4 – cell-based, HEK293 mu-opioid receptor line, counter-screen for TRPC4 activator project, confirmation (AID 449723;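 active means hit in primary screen, with calcium signal over 5 SD above buffer well mean in both duplicates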;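 further: counter screen cells carry the mu-opioid receptor alone and lack TRPC4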); details: HEK293 mu-opioid cells, Fluo-4 calcium fluorescence, at 10 µM; stronger effect = higher value
[16] = nonspecific potentiation of DAMGO calcium response – cell-based, HEK293 mu-opioid receptor line, counter-screen for TRPC4 allosteric potentiator project, confirmation (AID 449724;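 active means calcium signal rise more than 3 SD above the low-dose agonist control mean, in both duplicate plates and the primary screen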); details: HEK293 mu-opioid receptor cells, Fluo-4 calcium flux, at 10 µM; compound added before EC20 DAMGO stimulus unless noted
[17] = molecular target: Short transient receptor potential channel 4 (Mus musculus) (UniProt Q9QUQ5); test: block of DAMGO-driven TRPC4 calcium entry – cell-based, HEK293 TRPC4/mu-opioid, Fluo-4 calcium, dose response (AID 434942;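 active means primary screen inhibitor hit that blocks the TRPC4 channel at some tested dose, yielding a dose curve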); details: HEK293 TRPC4/mu-opioid cells, DAMGO-evoked Fluo-4 calcium ratio; series mostly up to 20 µM

CCOC(=O)C1(c2ccccc2)CCN(CC(=O)Nc2ccc(C)cc2)CC1
inactive: outcome [1] | outcome [2] | outcome [3] | outcome [4] | outcome [6] | outcome [7] | outcome [8] | outcome [9] inactive [setting not given] | outcome [10] | outcome [11] inactive [setting not given] | outcome [12] | outcome [13] inactive [setting not given] | outcome [14] inactive [setting not given] | outcome [15] | outcome [16] inactive [setting not given]
active: inhibition [5] 80%

CC(=O)OC1(c2ccccc2)CCN(C2CCCCC2)CC1C (stereo not drawn)
inactive: outcome [1] | outcome [2] | outcome [3] | outcome [4] | outcome [6] | outcome [7] | outcome [8] | outcome [9] inactive [setting not given] | outcome [10] | outcome [11] inactive [setting not given] | outcome [12] | outcome [13] inactive [setting not given] | outcome [14] inactive [setting not given] | outcome [15] | outcome [16] inactive [setting not given]
active: inhibition [5] 91%

CN(C)C(CNC(=O)Cc1c(Cl)cccc1Cl)c1ccccc1 (stereo not drawn)
inactive: outcome [3] | outcome [4] | outcome [5] | outcome [6] | outcome [8] | outcome [17] | outcome [9] | outcome [11] | outcome [12] | outcome [13] | outcome [14] | outcome [15] | outcome [16]
active: activation [1] 148% | activation [2] 86% | activation [10] 57.5%

CN(C)C(CNC(=O)Cc1ccc(Br)cc1)c1ccccc1 (stereo not drawn)
inactive: outcome [3] | outcome [4] | outcome [5] | outcome [6] | outcome [8] | outcome [17] | outcome [9] | outcome [11] | outcome [12] | outcome [13] | outcome [14] | outcome [15] | outcome [16]
active: activation [1] 96% | activation [2] 133% | activation [10] 38.5%

COc1ccc(C(CNC(=O)CCc2ccsc2)N(C)C)cc1 (stereo not drawn)
inactive: outcome [3] | outcome [4] | outcome [5] | outcome [6] | outcome [8] | outcome [17] | outcome [9] | outcome [11] | outcome [12] | outcome [13] | outcome [14] | outcome [15] | outcome [16]
active: activation [1] 67% | activation [2] 129% | activation [10] 45.5%

O=[N+]([O-])c1ccc(N2CCCNCC2)c2ncccc12
inactive: outcome [3] | outcome [4] | outcome [5] | outcome [6] | outcome [8] | outcome [17] | outcome [9] | outcome [10] | outcome [11] | outcome [13] | outcome [14] | outcome [15] | outcome [16]
active: activation [1] 133% | activation [2] 139% | activation [12] 55.8%

CCc1n[nH]c(CCN)n1
active: activation [1] 178% | activation [12] 48.7%
inactive: outcome [2] | outcome [3] | outcome [4] | outcome [5] | outcome [6] | outcome [8] | outcome [17] | outcome [9] | outcome [10] | outcome [11] | outcome [13] | outcome [14] | outcome [15] | outcome [16]

c1ccc2sc(N3CCNCC3)nc2c1
active: activation [1] 97% | activation [2] 78% | activation [10] 29.5% | activation [12] 51.8%
inactive: outcome [3] | outcome [4] | outcome [5] | outcome [6] | outcome [8] | outcome [17] | outcome [9] | outcome [11] | outcome [13] | outcome [14] | outcome [15] | outcome [16]

COc1ccc(CNCCc2ccc3c(c2)OCO3)cc1Br
inactive: outcome [2] | outcome [3] | outcome [4] | outcome [5] | outcome [6] | outcome [8] | outcome [17] | outcome [9] inactive [setting not given] | outcome [11] inactive [setting not given] | outcome [13] inactive [setting not given] | outcome [14] inactive [setting not given] | outcome [15] | outcome [16] inactive [setting not given]
active: activation [1] 141% | activation [10] 47.5% | activation [12] 27.3%

O=C1OC(c2ccc([N+](=O)[O-])cc2)=N/C1=C/N1CC2CC(C1)c1cccc(=O)n1C2 (stereo not drawn)
inactive: outcome [2] | outcome [3] | outcome [4] | outcome [5] | outcome [6] | outcome [8] | outcome [17] | outcome [9] | outcome [11] | outcome [13] | outcome [14] | outcome [16]
active: activation [1] 158% | activation [10] 254% | activation [12] 64.7% | activation [15] 55.4%

Cc1nc2ccccn2c1P(=S)(N1CCCCC1)N1CCCCC1
active: activation [1] 88% | activation [10] 88% | activation [12] 87.7% | activation [15] 74.7%
inactive: outcome [2] | outcome [3] | outcome [4] | outcome [5] | outcome [6] | outcome [8] | outcome [17] | outcome [9] | outcome [11] | outcome [13] | outcome [14] | outcome [16]

CCOc1cc(CNCCc2c[nH]c3ccccc23)cc(Cl)c1OC
active: activation [1] 129% | activation [12] 65.6%
inactive: outcome [2] | outcome [3] | outcome [4] | outcome [5] | outcome [6] | outcome [8] | outcome [17] | outcome [9] | outcome [10] | outcome [11] | outcome [13] | outcome [14] | outcome [15] | outcome [16]

COc1ccc(C(=O)C2CCCN(C3CSCCSC3)C2)cc1OC (stereo not drawn)
active: activation [1] 166% | activation [2] 86% | activation [10] 33.5% | activation [12] 87.7%
inactive: outcome [3] | outcome [4] | outcome [5] | outcome [6] | outcome [8] | outcome [17] | outcome [9] | outcome [11] | outcome [13] | outcome [14] | outcome [15] | outcome [16]
